From PubChem
SMN2 splice up: qHTS Assay for Enhancers of SMN2 Splice Variant Expression. AID 1458, 2008. HEK293 SMN2-luciferase splicing reporter, luminescence, 30-36 h. Potency, µM (top dose mostly 46.1 µM), without a hit: at the highest dose activity change, positive = activation, most hits filed as activators. 2.8% of 210,000 active; also: % of control where 0% means no effect; nearly all actives have a fitted effect of over 55% in size
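HEK293 cells carry an SMN2 minigene-luciferase reporter in which exon 7 inclusion puts luciferase in frame. Cells were seeded at 2000 cells/well, attached for 10-12 hours, then exposed to compounds for 30-36 hours at 37C before ONE-Glo luminescence.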
FLuc counter: qHTS profiling assay for firefly luciferase inhibitor/activator using purifed enzyme and Km concentrations of substrates (counterscreen for miR-21 project); purified FLuc, Km substrates, luminescence inhibition; Potency, µM (highest dose often 57.5 µM), for the others: at the highest dose activity change, negative = inhibition, hits mostly inhibitors; 6.9% of 360,000 active;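 also: plate controls were vehicle for no effect and reference inhibitor for full effect; nearly all actives have a fitted effect of over 55% in size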
Target sequence (P08659 whole entry, looked up): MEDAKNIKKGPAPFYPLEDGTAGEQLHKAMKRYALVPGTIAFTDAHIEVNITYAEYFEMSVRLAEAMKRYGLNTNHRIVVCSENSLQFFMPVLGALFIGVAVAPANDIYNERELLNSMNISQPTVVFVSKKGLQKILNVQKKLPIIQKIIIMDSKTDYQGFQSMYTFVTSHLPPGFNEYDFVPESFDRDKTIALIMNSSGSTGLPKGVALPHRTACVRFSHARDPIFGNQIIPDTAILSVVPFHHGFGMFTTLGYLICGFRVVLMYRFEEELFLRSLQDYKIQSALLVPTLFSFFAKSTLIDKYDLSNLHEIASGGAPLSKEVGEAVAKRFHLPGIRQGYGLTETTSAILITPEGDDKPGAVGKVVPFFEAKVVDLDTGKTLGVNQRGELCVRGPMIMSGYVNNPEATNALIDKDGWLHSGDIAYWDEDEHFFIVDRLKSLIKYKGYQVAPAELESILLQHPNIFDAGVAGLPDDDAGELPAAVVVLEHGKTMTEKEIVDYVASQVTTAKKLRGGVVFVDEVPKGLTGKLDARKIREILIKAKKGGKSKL
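Biochemical qHTS of compounds, final roughly 60 µM downward over six points, against 10 nM purified firefly luciferase using Km concentrations of substrates (10 uM D-luciferin, 10 uM ATP) in Tris acetate pH 7.5 buffer; luminescence output.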
NPC1 prom act: qHTS Assay for NPC1 Promoter Activators. AID 485313, 2010. Huh7 NPC1 promoter luciferase reporter, 24 h. 2.4% of 320,000 active. Potency, µM (highest dose often 9.22 µM), for inactives: at the highest dose activation, usual class: activators; also: % of control where 0% means no effect; nearly all actives have a fitted effect of over 60% in size
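Cells: Huh7 expressing luciferase under the NPC1 promoter, 1500/well. Seeded 2 h, compound added, incubated 24 h at 37 °C. Luciferase reagent, 10 min ambient, then luminescence.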
KinaseGlo FLuc: Counterscreen for Luciferase (Kinase-Glo TM) Inhibition; Luciferin 4-monooxygenase (Photuris pensylvanica), Q27757; Kinase-Glo luciferase, ATP luminescence, 8 min; Potency, µM (top dose mostly 38.3 µM), inactives show top-dose activity change, negative = inhibition, usual class: inhibitors; 0.28% of 200,000 active; also: % is scaled to controls: 0 for no effect and ±100 for the full control effect; nearly all actives have a fitted effect of over 60% in size
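Substrate mix (final 50 mM imidazole pH 7.2, 50 mM KCl, 7 mM MgCl2, 10 uM ATP, 0.01% Tween 20, 0.05% BSA) plus pin-tool compound, then Kinase-Glo detection mix; 8 min ambient, luminescence read.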
Rab9 promoter act: qHTS Assay for Rab9 Promoter Activators; Huh7 Rab9 promoter-luciferase reporter, luminescence, 24 h; Potency, µM (top dose mostly 9.22 µM), without a hit: at the highest dose activation, negative = inhibition, usual class: activators; 2.8% of 320,000 active; AID 485297, 2010; also: % of control where 0% means no effect; nearly all actives have a fitted effect of over 60% in size
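Huh7 cells stably carrying a Rab9 promoter-luciferase reporter, 1500 cells per well in OP-MEM I with 10% FBS, treated with compound 24 hours at 37C. Luciferase activity read by luminescence after 10 minutes with Amplite reagent.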
* = called active by the depositor; ? = inconclusive; . = no result given; [ ] = remark or other dose. This is a sample that favours compounds with a hit; in the whole collection about 7.3% have one here. Calls follow the shape of the dose curve; as a rule, active = well fitted curve in the direction sought with a large enough effect; inconclusive = small, poorly fitted or top-dose-only effect, or another doubt; inactive = no such curve, though single readings can be large; an effect the other way counts as inactive or inconclusive. Potency is read from the fitted curve at half-maximal effect.

SMILES	SMN2 splice up	FLuc counter	NPC1 prom act	KinaseGlo FLuc	Rab9 promoter act
COc1ccc(C(=O)O/N=C(\N)c2ccncc2)cc1OC	17%	-12%	-1%	-4%	10%
CCOc1cccc2cc(-c3csc(NC(=O)CCC(=O)N4CCC(C)CC4)n3)c(=O)oc12	-21%	-2%	?	2%	0%
Cc1ccc(NC(=O)CSc2nncc3ccccc23)cc1	.	-25%	-6%	.	3%
Cc1ccc(C(=O)CC(=O)c2ccc(C(C)(C)C)cc2)cc1	.	9.5µM*	?	2%	?
O=C(Nc1cccc(-c2cn3c(n2)SCC3)c1)c1ccc2c(c1)OCO2	19%	11µM*	26%	-3%	?
CC(=O)c1cccc(NC(=O)c2ccc3c(c2)CCCC3)c1	.	1.3µM*	2.5µM*	.	4µM*
Cc1nc2nc(CNC(=O)c3cccc(F)c3)nn2c(C)c1CCC(=O)Nc1cccc(Cl)c1	.	2%	.	.	.
O=C(c1cc(-c2ccc(Br)cc2)on1)N1CCCCCC1	.	1.3µM*	0.71µM*	.	0.63µM*
O=C(c1cc2nc(-c3ccco3)cc(C(F)(F)F)n2n1)N1CCN(c2ccccc2)CC1	3%	0%	0%	1%	-7%
Cn1c(SCc2ccccc2)nnc1-c1ccc2c(c1)OCO2	22µM*	?	?	-1%	?
Cc1ccc(NC(=O)c2c(C)oc3ncnc(N4CCCCC4)c23)c(C)c1	.	-5%	.	.	.
Cc1cccc(C(=O)Nc2cccc(-c3cnc4ccccc4n3)c2)c1	11%	2%	3%	8%	-4%
Cc1c(C(=O)NCc2cccc(Cl)c2)sc2nc[nH]c(=O)c12	.	-9%	.	.	.
O=C(CN1CCCC1)N/N=C/c1ccc(-c2cccc(Cl)c2)o1	-4%	12µM*	1%	-2%	-2%
CCOc1ccc(CCNC(=O)Cc2ccc(NC(=O)C3=C(C)OCCS3)cc2)cc1	.	4.3µM*	?	.	?
Cc1cccc(NC(=O)CN2C(=O)c3cccnc3Oc3ccc(Cl)cc32)c1C	.	1%	.	.	.
O=C(N/N=C/c1cccnc1)c1ccc(O)cc1	.	?	12%	.	3%
COc1ccc(-c2nnc(SCC(=O)Nc3cccc(Cl)c3)o2)cc1	13µM*	1%	?	2%	2µM*
CCCc1cc(C(=O)Nc2cccc(Cl)c2C)no1	.	24µM*	?	.	?
O=C(Nc1cccc(-c2cn3cccnc3n2)c1)c1cccs1	13%	?	0%	2%	-3%
CCN(CC)S(=O)(=O)c1ccc(C(=O)Oc2ccc3c(c2)OCO3)cc1	2%	-1%	0%	-1%	1%[1.84 µM]
CCOC(=O)c1ccccc1NC(=O)CN(c1cc(C(F)(F)F)ccc1Cl)S(C)(=O)=O	-18%	4%	.	.	.
CCCn1cnc2cc(NCc3cccs3)ccc21	.	19µM*	?	.	?
CCCc1cc(C(=O)Nc2ccc(F)c(Cl)c2)no1	.	5.4µM*	1%	.	0%
c1ccc(CSc2nc3ncncc3[nH]2)cc1	.	17µM*	8%	.	20%
SMILES	SMN2 splice up	FLuc counter	NPC1 prom act	KinaseGlo FLuc	Rab9 promoter act
CC(=O)Nc1ccc(N(C(=O)Cn2nnc3ccccc32)C(C(=O)NCc2ccccc2)c2ccc(C)cc2)cc1 (centres undefined)	9%	-7%	.	.	.
CCOCCCNC(=O)CN1C(=O)c2c(c3ccccc3n2C)C1c1ccc(OC)cc1 (centres undefined)	.	1%	.	.	.
Cc1cc(C)cc(NC(=O)C2CCN(S(=O)(=O)c3c(C)noc3/C=C/c3ccco3)CC2)c1	-5%	-2%	.	.	.
COc1ccc(Cc2nnc(NC(=O)Nc3cccc(OC)c3)s2)cc1	.	0%	2%	.	-9%
Cc1ccc(CNC(=O)CCc2c(C)nc3c(-c4ccc(F)cc4)c(C)nn3c2C)cc1	3%	3%	.	.	.
COCCN1Cc2cccc(C(=O)Nc3cccc(-c4nc5ccccc5[nH]4)c3)c2C1=O	.	?	7%	.	0%
O=C(N1CCOCC1)C1(c2ccccc2)CCCCC1	32µM*	2%	0%	0%	-10%
CC(C)c1ccc(NC(=O)c2cccc(Br)c2)cc1	14µM*	3µM*	1.4µM*	-9%	0.71µM*
COc1ccc(-c2ccc3c(N)c(C(=O)Nc4cc(F)ccc4C)sc3n2)cc1	-3%	?	.	.	.
Cc1ccsc1C(=O)NCCc1nnc2ccccn12	.	?	?	.	2.5µM*
O=C(O)c1cccc(-c2ccc(/C=c3/sc4nc5ccccc5n4c3=O)o2)c1	.	9.5µM*	25%	.	28%
N#Cc1c(N2CCOCC2)nsc1-c1ccc(C(F)(F)F)cc1	.	7.6µM*	?	.	?
COc1cccc(C(=O)Nc2ccc(NC(=O)c3ccco3)nc2)c1	?	21µM*	?	-7%	4.5µM*
COc1cccc2c1Oc1ncccc1N(C(=O)CCC(=O)NCc1ccc(N(C)C)cc1)C2	.	2%	.	.	.
O=C(CSc1nnc(CCCOc2ccc(Cl)cc2Cl)o1)Nc1ccc(C(=O)O)cc1	9%	5.4µM*	1%	2%	-6%
Cn1cccc1C(=O)OCc1csc(-c2ccccc2)n1	11µM*	0.67µM*	2.5µM*	?	1.1µM*
CCCCN(CC)C(=O)Cn1c(=O)n(-c2ccc(OCC)cc2)c(=O)c2c3c(sc21)CCC3	-8%	-9%	.	.	.
Clc1cccc(Nc2ncnc3c2cnn3-c2ccccc2)c1	2%	27µM*	25%	3%	17%
COc1ccc(CCNC(=O)CCc2c(C)nc3c(c(C)nn3-c3ccc(C)cc3)c2C)c(OC)c1	1%	-6%	.	.	.
COC(=O)c1nnn(-c2ccccc2)c1N	24%	0%	-7%	-1%	-2%
O=C(Nc1cccc(-c2ccc(N3CCCCC3)nn2)c1)C(F)(F)F	.	1.3µM*	0.28µM*	.	0.79µM*
CCc1ccc(NCc2cc3cc4c(cc3n(CC(=O)Nc3ccccc3OC)c2=O)OCCO4)cc1	.	-8%	.	.	.
O=C(N/N=C/C(Br)=C/c1ccccc1)c1ccncc1	.	24µM*	-2%	.	2%
Cc1c(NC(=S)NC(=O)c2cc3ccccc3o2)cccc1C(=O)O	.	?	4µM*	.	1.8µM*
Cc1ccc(-c2nnc(N(C)C(=O)c3cccnc3)s2)cc1	27%	8.5µM*	3.2µM*	-9%	3.5µM*
O=C(c1ccccc1)c1cc2ccccc2o1	-6%	15µM*	?	1%	?
CC1=NN(C(N)=S)C(=O)C1N=Nc1ccccc1C (centres undefined)	?	21µM*	13%	2%	4%
Cc1ccc(-c2csc(Nc3ccccn3)n2)cc1	.	0.6µM*	0.71µM*	.	1µM*
CCOC(=O)c1c(NC(=O)c2cc(=O)c3cc(C)cc(C)c3o2)sc(C)c1C	6%	-2%	.	.	.
CCc1c(C)sc2nc3c(C(=O)N4CCOCC4)cc(C(=O)c4ccccc4O)cn3c(=O)c12	-15%	-12%	2%	-1%	-15%
